SMILES strings stand for the structures. A number with no mark means an inactive call. Results filed as inconclusive are left out. Activity calls are given as the source filed them. Unless noted, the call rests on the fitted dose curve; in most records, active means well fitted curve in the direction sought with a large enough effect in the repeat runs; inconclusive means weak or mixed curves; inactive means no such curve, though single readings can be large; an effect the other way counts as inactive or inconclusive.

The values below come from PubChem BioAssay (Tox21).

Assay [1] is described as follows: qHTS assay to identify small molecule agonists of the constitutive androstane receptor (CAR) signaling pathway - cell viability counter screen (AID 1224836). Further: nearly all actives have a fitted effect of over 45% in size. The procedure, abridged: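 Viability read-out: CellTiter-Fluor fluorescence after 23 h compound exposure at 37 C/5% CO2 in double-stable HepG2-CYP2B6-hCAR cells, with PK11195 present at 0.75 uM final; compounds tested in 15-point titration.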

Assay [2] can be described thus: qHTS assay to identify small molecule antagonists of the constitutive androstane receptor (CAR) signaling pathway - cell viability counter screen (AID 1224837). Further: nearly all actives have a fitted effect of over 45% in size. A digest of the protocol: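 CITCO at 50 nM final was added alongside compounds (15 concentrations) to double-stable hCAR/CYP2B6-2.2kb HepG2 cells. Following 23 hr at 37 C, cell viability was quantified by CellTiter-Fluor fluorescence intensity.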

Assay [3] has as its target Nuclear receptor subfamily 1 group I member 3 (Homo sapiens) (UniProt Q14994). The experiment in a line: qHTS assay to identify small molecule antagonists of the constitutive androstane receptor (CAR) signaling pathway (AID 1224838). Further: nearly all actives have a fitted effect of over 40% in size. A digest of the protocol: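 Inhibition of CITCO-driven (50 nM final) CYP2B6 reporter expression is measured in HepG2 cells stably carrying hCAR. Fifteen compound concentrations are applied for 24 h at 37 C, followed by luciferase luminescence.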

Assay [4] can be described thus: qHTS assay to identify small molecule antagonists of the estrogen related receptor signaling pathway with the pleiotropic PPARgamma coactivator (PGC) from Tox21 10K library - cell viability counter screen (AID 1224840; active means well fitted cell-killing curve with a large enough effect in the repeat runs, not every such curve was filed as active; further: nearly all actives have a fitted effect of over 40% in size). The procedure, abridged: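 Readout: fluorescence intensity from CellTiter-Fluor after 30 min at 37 C/5% CO2. Preceded by 17.5 h treatment of PGC/ERR cells with DMSO-dissolved compounds, added 6 h post-seeding.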

Assay [5] concerns the target Thyrotropin receptor (Homo sapiens) (UniProt P16473). The experiment in a line: qHTS assay to identify small molecule agonists of the thyroid stimulating hormone receptor (TSHR) signaling pathway (AID 1224843; calls by dose curve; further: nearly all actives have a fitted effect of over 45% in size). A digest of the protocol: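 Compounds are titrated over 15 concentrations, in triplicate, onto TSHR-HEK293 cells seeded at 800/well. Plates sit 30 min at room temperature before cAMP-d2 and anti-cAMP cryptate are added; signal is read after a further hour.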

Assay [6] can be described thus: qHTS assay to identify small molecule agonists of the hypoxia (HIF-1) signaling pathway - cell viability counter screen (AID 1224844; calls by dose curve; further: nearly all actives have a fitted effect of over 50% in size). A digest of the protocol:
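In this counter screen, HRE-bla ME-180 cell viability after 17 hrs of compound exposure at 37C was read by CellTiter-Glo luminescence, multiplexed with the beta-lactamase reporter measurement.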

Assay [7] can be described thus: qHTS assay to identify small molecule agonists of H2AX (AID 1224845; active means well fitted activation curve with a large enough effect in the signal ratio in the repeat runs, not every such curve was filed as active; the % refers to the signal ratio; further: potency means the concentration at half of the fitted maximal effect). The procedure, abridged: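 Wild-type CHO-K1 cells plated overnight, then exposed 3 hr at 37C to compounds at 15 concentrations (0.76% DMSO). Lysed, then HTRF anti-pH2AX(S139)-cryptate/anti-H2AX-d2 detection after 24 hr at room temperature; emissions 665 and 620 nm.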
The nature of assay [8]: qHTS assay to identify small molecule agonists of the hypoxia (HIF-1) signaling pathway (AID 1224846; active means well fitted activation curve with a large enough effect in the signal ratio in the repeat runs, not every such curve was filed as active; the % refers to the signal ratio). The procedure, abridged:
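ME-180 HRE-bla reporter cells; compounds in DMSO, 17 h at 37C; read-out beta-lactamase via CCF4-AM FRET.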

A short description of assay [9]: qHTS RealTime-Glo MT Cell Viability Assay in HepG2 cells - 24 hour (AID 1224867). Further: nearly all actives have a fitted effect of over 50% in size. The procedure, abridged:
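Real-time, nonlytic viability: 600 HepG2 cells/well mixed with NanoLuc enzyme plus prosubstrate; 5 h settle, compound (DMSO) added by pintool; luminescence monitored over 40 h at 37 C.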

Assay [10] in a line: A CellTox Green Cytotoxicity Assay to monitor cytotoxicity in HEK293 cells - 0 hour (AID 1224869). Further: nearly all actives have a fitted effect of over 50% in size. A digest of the protocol: (§1)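 Real-time, in one plate: 600 HEK293 cells/well with dead-cell DNA dye, pinned compound after 5 h, 37 C incubation over 40 h; viable cells give no appreciable fluorescence.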
Assay [11] can be described thus: qHTS RealTime-Glo MT Cell Viability Assay in HepG2 cells - 40 hour (AID 1224870). Further: nearly all actives have a fitted effect of over 50% in size. The procedure, abridged: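 HepG2 cells mixed with RealTime-Glo MT reagents (NanoLuc plus cell-permeant prosubstrate) were seeded at 600 cells/well, incubated 5 h at 37 C/5% CO2, then pinned with compounds in DMSO; nonlytic luminescence tracked viability during 40 h treatment.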
Assay [12] in a line: A CellTox Green Cytotoxicity Assay to monitor cytotoxicity in HEK293 cells - 40 hour (AID 1224871). Further: nearly all actives have a fitted effect of over 45% in size. The procedure, abridged: as §1
For assay [13], the target named is Nuclear receptor subfamily 1 group I member 3 (Homo sapiens) (UniProt Q14994). The experiment in a line: qHTS assay to identify small molecule agonists of the constitutive androstane receptor (CAR) signaling pathway (AID 1224839). Further: nearly all actives have a fitted effect of over 15% in size. A digest of the protocol:
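Luminescence read-out (ONE-Glo, 30 min, room temperature) from double-stable HepG2-CYP2B6-hCAR cells exposed 24 h to 15-point compound series in presence of 0.75 uM PK11195 final.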

Assay [14] in a line: qHTS assay to identify small molecule antagonists of the estrogen related receptor signaling pathway with the pleiotropic PPARgamma coactivator (PGC) from Tox21 10K library (AID 1224841; call rule not given here; further: potency means the concentration at half of the fitted maximal effect). The procedure, abridged: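 One-Glo luminescence, measured after half an hour at room temperature, quantified reporter output of PGC/ERR cells. These had been plated at 2,000 per well, incubated 6 h, dosed with compounds in DMSO, then kept 18 h at 37 C.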

Assay [15] in a line: qHTS assay to identify small molecule agonists of the estrogen related receptor signaling pathway with the pleiotropic PPARgamma coactivator (PGC) from Tox21 10K library (AID 1224842). Further: nearly all actives have a fitted effect of over 15% in size. The procedure, abridged:
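PGC/ERR reporter cells (NTP line) were seeded 2,000 per well, rested 6 h at 37 C/5% CO2, then pin-dosed with compounds in DMSO for 18 h at 37 C; luciferase read by One-Glo luminescence after 30 min at room temperature.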

The nature of assay [16]: qHTS assay to identify small molecule agonists of H2AX - cell viability counter screen (AID 1224847; calls by dose curve; further: nearly all actives have a fitted effect of over 30% in size; further: potency means the concentration at half of the fitted maximal effect). The procedure, abridged: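 CHO-K1 wt, 1000 cells/well, o/n 37C; cpds 15 conc, 3 h 37C, 0.76% DMSO; CellTiter-Glo, 30 min RT, luminescence.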
A short description of assay [17]: qHTS assay to identify small molecule antagonists of the estrogen related receptor (ERR) signaling pathway from Tox21 library (AID 1224848). Further: nearly all actives have a fitted effect of over 50% in size. Further: potency means the concentration at half of the fitted maximal effect. A digest of the protocol:
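First, 2,000 ERR cells per well were plated and held 6 h at 37 C/5% CO2. Next, compounds in DMSO were pinned in and left 18 h at 37 C. Finally, ONE-Glo was added and luminescence read after 30 min at room temperature.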

A short description of assay [18]: qHTS assay to identify small molecule agonists of the estrogen related receptor (ERR) signaling pathway from Tox21 library (AID 1224849; calls by dose curve; further: nearly all actives have a fitted effect of over 15% in size). To be noted: ERR reporter cell line, ONE-Glo luciferase, 18 h; at 92.4 µM (top of the series) unless noted. A digest of the protocol:
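Luciferase activity in ERR pathway reporter cells served as the agonist readout; exposure lasted 18 h at 37 C, with ONE-Glo detection after 30 min at room temperature.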

A short description of assay [19]: qHTS RealTime-Glo MT Cell Viability Assay in HEK293 cells - 32 hour (AID 1224868). A digest of the protocol:
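Cells + reagent dispensed (600 cells/well, HEK293) → 5 h at 37 C/5% CO2 → 23 nL compound in DMSO pinned → 40 h at 37 C → luminescence read at 0, 8, 16, 24, 32, 40 h.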
On the % scale 0 is the no-effect control and ±100 the full control effect.

Sequence of Thyrotropin receptor (Homo sapiens) (P16473 whole entry, looked up): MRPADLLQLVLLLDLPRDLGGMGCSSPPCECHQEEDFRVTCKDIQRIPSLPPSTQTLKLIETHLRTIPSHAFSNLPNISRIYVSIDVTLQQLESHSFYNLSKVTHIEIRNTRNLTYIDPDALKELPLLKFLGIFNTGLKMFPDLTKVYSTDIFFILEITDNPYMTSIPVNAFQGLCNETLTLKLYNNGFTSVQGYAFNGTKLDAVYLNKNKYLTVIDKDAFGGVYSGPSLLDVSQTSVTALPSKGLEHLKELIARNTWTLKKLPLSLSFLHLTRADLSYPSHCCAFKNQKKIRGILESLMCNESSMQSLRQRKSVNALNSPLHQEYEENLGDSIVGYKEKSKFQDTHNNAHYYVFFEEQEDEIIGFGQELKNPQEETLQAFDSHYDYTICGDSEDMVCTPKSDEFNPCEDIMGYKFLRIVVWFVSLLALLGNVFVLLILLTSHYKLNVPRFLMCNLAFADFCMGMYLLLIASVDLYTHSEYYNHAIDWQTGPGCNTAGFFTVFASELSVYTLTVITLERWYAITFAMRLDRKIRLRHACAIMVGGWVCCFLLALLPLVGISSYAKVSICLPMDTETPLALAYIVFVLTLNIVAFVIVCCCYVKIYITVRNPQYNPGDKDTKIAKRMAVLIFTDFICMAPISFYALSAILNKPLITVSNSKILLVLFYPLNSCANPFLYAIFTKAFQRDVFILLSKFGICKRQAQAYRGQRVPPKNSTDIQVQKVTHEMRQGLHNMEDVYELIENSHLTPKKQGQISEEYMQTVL
Sequence of Nuclear receptor subfamily 1 group I member 3 (Homo sapiens) (Q14994 whole entry, looked up): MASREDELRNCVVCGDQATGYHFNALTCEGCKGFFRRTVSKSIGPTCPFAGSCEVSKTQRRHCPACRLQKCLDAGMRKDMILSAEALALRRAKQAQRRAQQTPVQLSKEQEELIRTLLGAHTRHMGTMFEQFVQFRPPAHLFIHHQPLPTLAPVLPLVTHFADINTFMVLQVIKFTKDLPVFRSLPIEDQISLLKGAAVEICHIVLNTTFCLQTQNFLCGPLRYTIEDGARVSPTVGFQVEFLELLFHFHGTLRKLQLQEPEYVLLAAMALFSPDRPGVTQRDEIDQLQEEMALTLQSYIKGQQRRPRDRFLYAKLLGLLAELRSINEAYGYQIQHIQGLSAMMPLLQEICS

As to `CC(=O)O[C@H]1CC[C@@]2(C)C(=CC[C@@H]3[C@@H]2CC[C@]2(C)C(C(C)=O)=CC[C@@H]32)C1`, the Potency entry in assay [1], in [2], in assay [3], in assay [4], in assay [5] and in assay [6] was “inactive” in each case. The Potency result in assay [7], in assay [9], in assay [10], in assay [11] and in assay [12] was “inactive” each time. Also, the outcome in assay [8] was inactive.
As for `NCCC(O)(P(=O)(O)O)P(=O)(O)O`, the Potency result in [1], in assay [2], in assay [13], in [4], in assay [14] and in assay [15] was “inactive” each time. The Potency result in [5], in [6], in assay [7], in [16], in assay [17] and in [9] was “inactive” each time. Moreover, the Potency result in assay [19], in assay [10] and in assay [12] was “inactive” in each case. For the same compound, the compound was called inactive in [8]. In [18], the activity change, positive = activation was 4.61% [at 42.5 µM].
On to `O=C1N(c2ccccc2)c2ccccc2C1(Cc1ccncc1)Cc1ccncc1`, for which the Potency result in assay [1], in assay [2], in assay [3], in assay [4], in assay [14] and in assay [15] was “inactive” in each case. Moreover, the Potency entry in [6], in assay [7], in [16], in assay [17], in [9] and in [19] was “inactive” each time. The Potency entry in assay [11] and in assay [12] was “inactive” throughout. Moreover, the activity change, positive = activation in [18] was 5.08% [at 42.5 µM].
Take `CCOC(=O)C(Br)c1ccccc1` (stereo unspecified): the Potency entry in assay [1], in [2], in [3], in [4], in assay [5] and in assay [6] was “inactive” each time. Also, the Potency result in [7], in assay [16], in [9], in [19], in [11] and in assay [12] was “inactive” in each case. Further, in assay [8], the compound was called inactive.
`Cc1nc(N)nc(N)c1-c1ccc(Cl)c(Cl)c1`: the Potency entry in assay [1], in [15], in [9], in assay [10], in assay [11] and in [12] was “inactive” throughout. Also, the values for the Potency in [14], in [16] and in assay [17] were 0.841 µM (active), 1.24 µM (active) and 0.944 µM (active), respectively. Besides, in assay [8], the outcome was inactive. Moreover, in assay [18], the activity change, positive = activation was -56.5% [at 42.5 µM].
Regarding `CC1=NN(c2cc(Cl)c(S(=O)(=O)O)cc2Cl)C(=O)C1N=Nc1ccc(S(=O)(=O)O)cc1` (stereo unspecified), the Potency entry in assay [5], in assay [6], in assay [16], in assay [9], in assay [10] and in [11] was “inactive” throughout. The Potency result in assay [12] was “inactive”. Besides, the result in assay [8] was inactive.
On to `CC/C=C\CCOC(=O)CCCCC`, for which the Potency entry in assay [1], in assay [2], in assay [3], in assay [4], in [14] and in assay [15] was “inactive” throughout. The Potency entry in assay [5], in assay [6], in [7], in assay [16], in [17] and in assay [9] was “inactive” in each case. For the same compound, the Potency entry in [11] was “inactive”. The call in assay [8] was inactive. In addition, the activity change, positive = activation in assay [18] is 5.28%.
Take `O=c1[nH]c(=O)n([C@H]2C[C@H](O)[C@@H](CO)O2)cc1C(F)(F)F`: the Potency result in assay [1], in [2], in assay [13], in assay [4], in assay [14] and in assay [15] was “inactive” in each case. The Potency result in [5], in [6], in assay [16], in assay [9], in assay [19] and in assay [10] was “inactive” throughout. Also, the Potency entry in assay [12] was “inactive”. Further, the Potency in [7] is 0.196 µM (active). In addition, in assay [18], the activity change, positive = activation is -26.8% [at 42.5 µM].
In the case of `O=CCCc1ccccc1`, the Potency entry in [1], in assay [2], in [4], in assay [6], in assay [7] and in [9] was “inactive” in each case. The Potency result in [19], in assay [10], in [11] and in [12] was “inactive” throughout. Moreover, the outcome in [8] was inactive. The activity change, positive = activation in assay [18] was 7.2%.
For `CC(C)NCC(O)COc1ccc(CCOCC2CC2)cc1` (stereo unspecified), the Potency entry in assay [1], in [3], in assay [4], in [7], in assay [9] and in [19] was “inactive” each time. Moreover, the Potency result in [11] and in [12] was “inactive” throughout.
